Laboratory results as given in paper PMC5540273 (PLoS ONE, 2017).

The compounds below were run on T1, VEGFR2. Conditions: concentration: 1 μM, replicates: in singlicate; n = 1.
T1 construct: gene KDR
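Note: KINOMEscan kinase panel screen.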

SMILES	%Inh
CS(=O)(=O)c1ccc(-c2c(-c3ncn[nH]3)sc(N3CCOCC3)c2C#N)cc1	8%
CCn1c(-c2cccnc2O)nc2cnccc21 [SB-736715]	0%
Cc1cc(-c2ccc3c(c2)CC[C@@H](N[C@@H](C)c2ccccc2)C3)cnc1N.Cl [GW412617]	1%
COc1ccccc1CNC(=O)c1cc(C(=O)c2ccccc2C)c[nH]1 [GSK364507]	0%
Cc1cccc(-c2nc(-c3ccc(S(C)(=O)=O)cc3)sc2-c2ccnc(NCCc3ccccc3)c2)c1	0%
CC(=O)Nc1nc2cnc(Nc3cc(NC(=O)c4cccc(CCC#N)c4)ccc3C)nc2s1	29%
Cc1cccc(-c2nc(C)cc(Nc3ccncc3)n2)n1 [GSK257997]	0%
CS(=O)(=O)c1ccc(-c2nc3n(c2-c2ccncc2)CCC3)cc1 [SKF-105942]	0%
Cl.c1ccc(-c2n[nH]cc2-c2ccnc(-c3ccc(CN4CCOCC4)cc3)c2)nc1 [GW776245]	0%
Nc1ncnc2[nH]c(-c3ccccc3)nc12 [AH5015]	0%
O=C(O)COc1ncnc2cc(-c3ccc4[nH]ncc4c3)sc12	36%
COc1cc2ncn(-c3cc(OCC4CCCO4)c(C(N)=O)s3)c2cc1OC (centres unmarked) [GSK204607]	8%
Cc1ccc(NC(=O)Nc2cc(C(C)(C)C)nn2-c2ccccc2)cc1 [GSK1014915]	6%
Cc1cccc(-c2nc(Nc3ccc4[nH]ncc4c3)c3ccccc3n2)n1 [GW857175]	23%
